# Values joined by “and” are separate entries in the source; they are usually repeats but may differ in a detail not shown here. Identical values can stand only once. Active and inactive are the calls of the source. Unless noted, no rule for the calls is given here.
# Assays:
# [1] = liver-stage malaria parasite growth inhibition, primary screen, cell-based, HepG2, luciferase luminescence, HepG2 viability (AID 624349; in the data active = parasite load remaining mostly below about 12%, no sharp cut-off; inactive = mostly above about 10%;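 also: 100% = mean of DMSO negative control wells on the same plate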); settings: P. berghei liver stage in HepG2, luciferase luminescence, concentration not given here; parasite load remaining: stronger effect = lower value; viability: measured here: HepG2 viability without parasites
# [2] = stimulators of nuclear beta-catenin in C2C12, primary screen, imaging, WNT3A-conditioned medium, mouse C2C12, NPC library (AID 1117326; in the data active = nuclear beta-catenin stimulation mostly above about 4.2%, no sharp cut-off; inactive = mostly below about 10%); settings: stronger effect = higher value
# [3] = stimulators of insulin release from INS-1E, primary screen, cell-based, 5 mM glucose, NPC library (AID 1117329;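 active = compound raises insulin release from rat beta cells at 5 mM glucose, no numeric limit stated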); settings: rat INS-1E insulin secretion, at 10 µM, stronger effect = higher value
# [4] = growth inhibition of GSK3B-pretreated HCT116 cells – cell-based, CellTiter-Glo, 0.2 to 20 µM (AID 1117336;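 active = compounds lowering colon cancer cell viability after pretreatment blocking the GSK3B kinase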); settings: HCT116 viability after GSK3B inhibitor, at 20 µM, stronger effect = higher value
# [5] = inhibition of endothelial tube formation, primary screen, imaging, VEGF stimulated, CD31 staining, tube area, NPC library (AID 1117340;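 active = compound that reduces growth-factor-driven endothelial tube area in a mixed cell culture, no cutoff stated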); settings: VEGF-stimulated ADSC/ECFC co-culture, at 10 µM, stronger effect = higher value
# [6] = glucagon-like peptide 1 release enhancers, primary assay, NCI-H716 cell line, NPC library (AID 1117341;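 active = compound raises GLP1 secretion from the human gut endocrine cells, with no numeric limit stated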); settings: NCI-H716 cells, at 10 µM, stronger effect = higher value
# [7] = HCT116 colon cancer cell growth inhibition, primary screen, CellTiter-Glo luminescence, NPC library (AID 1117342;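 active = compounds that lower survival of HCT116 colon cancer cells in the luminescence readout, no numeric limit stated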); settings: at 20 µM (top of the series)
# [8] = CellTiter-Glo luminescent readout of SW480 viability loss, NPC library primary (AID 1117343;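 active = compounds that lower viability of the colon cancer cells in the luminescence readout, with no numeric limit stated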); settings: CellTiter-Glo luminescence; at 20 µM (top of the series)
# [9] = decreased DLD-1 cellular survival, CellTiter-Glo luminescent readout, NPC compound collection, primary HTS (AID 1117346;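 active = compounds that lower survival of DLD-1 colon cancer cells in the luminescence readout, no cutoff given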); settings: DLD-1 viability, CellTiter-Glo luminescence; at 20 µM (top of the series)
# [10] = target: 6-phosphogluconate dehydrogenase, decarboxylating (Homo sapiens) (UniProt P52209); test: 6PGD enzyme inhibitors, primary screen, biochemical, human, recombinant enzyme, NADPH absorbance (AID 1159550;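 active = at least 20% inhibition of 6-phosphogluconate dehydrogenase activity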); settings: recombinant 6PGD, NADPH absorbance 341 nm; at 10 µM; stronger effect = higher value
# 6-phosphogluconate dehydrogenase, decarboxylating (Homo sapiens), sequence (P52209 whole entry, looked up): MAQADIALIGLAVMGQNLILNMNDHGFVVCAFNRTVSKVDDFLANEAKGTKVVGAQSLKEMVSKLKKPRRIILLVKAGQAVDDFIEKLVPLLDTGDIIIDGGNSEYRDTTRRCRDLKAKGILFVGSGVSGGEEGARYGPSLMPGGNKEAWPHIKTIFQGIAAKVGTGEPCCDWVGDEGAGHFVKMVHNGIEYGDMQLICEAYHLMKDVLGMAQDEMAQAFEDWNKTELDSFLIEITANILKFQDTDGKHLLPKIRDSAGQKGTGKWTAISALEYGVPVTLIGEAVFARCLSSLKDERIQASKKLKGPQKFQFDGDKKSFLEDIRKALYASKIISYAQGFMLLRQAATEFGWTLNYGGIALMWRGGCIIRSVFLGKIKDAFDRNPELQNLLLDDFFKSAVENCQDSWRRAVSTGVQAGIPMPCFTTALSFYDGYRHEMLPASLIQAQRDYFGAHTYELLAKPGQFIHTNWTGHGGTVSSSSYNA
# [11] = differential killing of epithelial or mesenchymal cells, primary screen, imaging, PC-3E GFP, TEM4-18 mCherry, co-culture (AID 1345086;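 active = compounds killing one labelled cell type while sparing the other, by normalised counts and ratio limits, not self-fluorescent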;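 as to all read-outs here: cells exposed to compound for 72 h before imaging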;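 as to red/green cell ratio (normalised): normalised mesenchymal count divided by normalised epithelial count so high means epithelial killing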); settings: imaging cell counts, at 1 µM; for red/green cell ratio (normalised): actives lie on both sides
# [12] = system: Aerobactin synthetase IucA (Klebsiella pneumoniae hvKP1); test: Biochemical IucA enzyme inhibition primary screen of the Spectrum library (AID 1346200); settings: malachite green pyrophosphate, A620, at 8 µM, stronger effect = lower value;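 also: 100% = wells without compound and 0% = wells lacking enzyme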
# [13] = sensitizers of A549 cells to miR-34 induction, primary screen, imaging, A549 dox-inducible miR-34, nuclei and caspase counts (AID 1347080;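 active = compounds whose cell count with miR-34 switched on is under 0.7 times the count with it off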); settings: A549 miR-34 inducible, Hoechst nuclei count, 48 h
# [14] = survival rescue of mitochondrial mutant cells in low glucose, primary screen, MELAS cybrids, Rieske KO mouse fibroblasts, CellTiter-Glo (AID 1508586;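 active = mean z-score across replicates of 1.96 or higher in either the MELAS or the Rieske mutant cell line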;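 also: z relative to plate mean and SD of compound and empty wells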)
# [15] = target: NAD(+) hydrolase SARM1 (Homo sapiens) (UniProt Q6SZW1); test: SARM1 TIR NADase inhibitors, cell lysate, NAD-Glo luminescence (AID 1508614;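 active = compound whose remaining NAD level is above about 45 nM, limit read from the data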;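 also: higher remaining NAD means stronger inhibition of SARM1 NADase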); settings: SAM-TIR HEK293T lysate NADase, at 1 µM, stronger effect = higher value
# NAD(+) hydrolase SARM1 (Homo sapiens), sequence (Q6SZW1 whole entry, looked up, the tested form may be a part): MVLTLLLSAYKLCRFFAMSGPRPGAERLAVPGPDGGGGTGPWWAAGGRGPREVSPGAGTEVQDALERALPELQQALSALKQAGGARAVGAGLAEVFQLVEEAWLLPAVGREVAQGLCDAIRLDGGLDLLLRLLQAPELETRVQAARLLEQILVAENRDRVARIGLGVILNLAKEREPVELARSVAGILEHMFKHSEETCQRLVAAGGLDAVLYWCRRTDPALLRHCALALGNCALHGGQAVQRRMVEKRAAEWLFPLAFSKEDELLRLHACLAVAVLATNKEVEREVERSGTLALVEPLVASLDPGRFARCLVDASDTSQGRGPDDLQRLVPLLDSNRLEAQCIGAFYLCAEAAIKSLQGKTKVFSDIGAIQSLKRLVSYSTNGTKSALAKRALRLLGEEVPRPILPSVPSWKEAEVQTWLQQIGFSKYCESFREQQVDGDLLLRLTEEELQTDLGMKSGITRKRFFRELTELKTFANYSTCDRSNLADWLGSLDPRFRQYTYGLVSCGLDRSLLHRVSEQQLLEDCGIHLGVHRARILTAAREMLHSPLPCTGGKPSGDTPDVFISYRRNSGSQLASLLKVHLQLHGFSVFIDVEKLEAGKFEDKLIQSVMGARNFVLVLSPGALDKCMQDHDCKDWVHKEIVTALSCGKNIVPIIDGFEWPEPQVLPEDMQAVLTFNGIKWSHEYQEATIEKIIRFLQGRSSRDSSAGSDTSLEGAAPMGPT
# [16] = target: Mitogen-activated protein kinase 7 (Homo sapiens) (UniProt Q13164); test: ERK5 transactivation activators in reporter cells, primary screen, cell-based, HTS (AID 1508626;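 active = luciferase signal above three times the same-plate solvent-only control wells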;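 also: luciferase driven by Gal4-ERK5 fusion binding five Gal4 sites before minimal TATA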); settings: HeLa Gal4-ERK5 transactivation, 18 h, at 5 µM, stronger effect = higher value
# Mitogen-activated protein kinase 7 (Homo sapiens), sequence (Q13164 whole entry, looked up, the tested form may be a part): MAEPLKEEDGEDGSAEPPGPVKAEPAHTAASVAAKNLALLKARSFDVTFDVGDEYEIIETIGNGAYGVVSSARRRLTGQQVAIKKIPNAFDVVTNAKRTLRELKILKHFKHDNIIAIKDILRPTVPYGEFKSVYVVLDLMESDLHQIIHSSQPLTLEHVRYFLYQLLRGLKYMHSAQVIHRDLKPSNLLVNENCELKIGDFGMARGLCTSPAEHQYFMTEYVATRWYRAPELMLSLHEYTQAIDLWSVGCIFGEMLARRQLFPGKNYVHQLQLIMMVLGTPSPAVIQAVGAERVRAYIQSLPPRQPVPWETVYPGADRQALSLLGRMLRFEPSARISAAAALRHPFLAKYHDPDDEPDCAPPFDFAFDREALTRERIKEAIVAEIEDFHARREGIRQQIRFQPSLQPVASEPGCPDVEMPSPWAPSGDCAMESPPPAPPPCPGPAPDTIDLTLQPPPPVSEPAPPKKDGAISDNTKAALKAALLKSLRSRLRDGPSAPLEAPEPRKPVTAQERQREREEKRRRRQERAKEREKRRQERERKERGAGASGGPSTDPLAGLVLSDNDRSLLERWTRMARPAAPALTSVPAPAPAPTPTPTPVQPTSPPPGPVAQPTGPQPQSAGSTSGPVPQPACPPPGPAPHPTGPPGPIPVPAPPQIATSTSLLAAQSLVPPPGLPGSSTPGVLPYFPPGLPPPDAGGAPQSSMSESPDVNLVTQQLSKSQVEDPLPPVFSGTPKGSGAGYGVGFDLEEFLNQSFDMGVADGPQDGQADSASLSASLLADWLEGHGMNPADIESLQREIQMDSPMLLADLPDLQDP
# [17] = hESC survival regulators, cell-based (AID 493140); settings: human embryonic stem cell survival screen; stronger effect = higher value;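 also: cells exposed to compounds for four days before counting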
# [18] = system: Aerobactin synthetase IucA (Klebsiella pneumoniae, hypervirulent); test: IucA enzyme inhibition, biochemical, LOPAC library, absorbance readout (AID 1346212); settings: IucA enzyme assay, absorbance (OD) readout; stronger effect = lower value;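 tested at 8 µM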;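 also: 100% = no compound wells and 0% = no enzyme wells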
# [19] = viability rescue of complex I mutant cybrids, primary screen, cell-based, galactose medium, ATP luminescence (AID 1645843;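 active = z-score of at least 1.8 in each of two replicates, scored against plate mean and spread of sample wells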;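 also: positive z means more ATP and so rescue of galactose-driven cybrid death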); settings: complex I mutant cybrid cells, 72 h, stronger effect = higher value
# [20] = measured here: epithelial PC-3E GFP cell survival
# [21] = measured here: mesenchymal TEM4-18 mCherry cell survival
# [22] = measured here: relative caspase fold change +Dox/-Dox
# [23] = measured here: total cells with miR-34 induction, stronger effect = lower value
# [24] = measured here: total cells without miR-34 induction
# [25] = MELAS cybrid survival, CellTiter-Glo 48 h, stronger effect = higher value
# [26] = Rieske KO mouse fibroblast survival, CellTiter-Glo 72 h
structure (smiles),measurement,setting,value
c1ccc2c(c1)sc1ccccc12,parasite load remaining,[1],94.3% (inactive) and 69.4% (inactive)
same,viability,[1],70.5% and 91.8%
same,nuclear beta-catenin stimulation,[2]; at 10 µM,0.1% (inactive)
same,nuclear beta-catenin stimulation,"[2]; stimulation, at 2 µM",0.9%
same,insulin secretion stimulation,[3],-1.4% (inactive)
same,viability decrease,[4],-3.95% (inactive)
same,tube area decrease,[5],-9.2% (inactive)
same,GLP1 secretion stimulation,[6],-2.6% (inactive)
same,inhibition of viability,[7],-22.5% (inactive)
same,viability decrease (inhibition),[8],-1.8% (inactive)
same,viability decrease (inhibition),[9],3% (inactive)
same,inhibition,[10],9.3% (inactive)
same,red/green cell ratio (normalised),[11],1.2 (inactive)
same,normalised cell number,[11]; [20],1.12
same,normalised cell number,[11]; [21],1.35
same,activity remaining,[12],113% (inactive)
same,fold change,[13]; stronger effect = lower value,0.934 (inactive) and 0.791 (inactive)
same,fold change,[13]; [22],0.629 and 1.03
same,cell count,[13]; [23],8380 and 10000
same,cell count,[13]; [24],8970 and 12600
same,z-score,[14]; [25],-0.144 (inactive)
same,z-score,[14]; [26],-0.145
same,remaining NAD,[15],10 nM (inactive)
same,luciferase signal,[16],32 AU (inactive)
CCOP(=S)(OCC)Oc1ccc2c(C)c(Cl)c(=O)oc2c1,nuclear beta-catenin stimulation,[2]; at 10 µM,8.6% (inactive)
same,nuclear beta-catenin stimulation,"[2]; stimulation, at 2 µM",1.6%
same,insulin secretion stimulation,[3],-1.3% (inactive)
same,viability decrease,[4],-12.5% (inactive)
same,tube area decrease,[5],41% (active)
same,GLP1 secretion stimulation,[6],2.3% (inactive)
same,inhibition of viability,[7],-16% (inactive)
same,viability decrease (inhibition),[8],-55% (inactive)
same,viability decrease (inhibition),[9],-8.8% (inactive)
same,inhibition,[10],6.24% (inactive)
same,red/green cell ratio (normalised),[11],1.09 (inactive)
same,normalised cell number,[11]; [20],0.91
same,normalised cell number,[11]; [21],0.99
same,fold change,[13]; stronger effect = lower value,0.908 (inactive)
same,fold change,[13]; [22],1.03
same,cell count,[13]; [23],8520
same,cell count,[13]; [24],9380
same,remaining NAD,[15],10 nM (inactive)
same,luciferase signal,[16],72 AU (inactive)
Cc1cccc(C)c1NC1=NCCCS1,survival,[17],6.75 (inactive)
same,nuclear beta-catenin stimulation,[2]; at 10 µM,0.7% (inactive)
same,nuclear beta-catenin stimulation,"[2]; stimulation, at 2 µM",1.8%
same,insulin secretion stimulation,[3],3.2% (inactive)
same,viability decrease,[4],-8.6% (inactive)
same,tube area decrease,[5],-3.5% (inactive)
same,GLP1 secretion stimulation,[6],1.7% (inactive)
same,inhibition of viability,[7],10.6% (inactive)
same,viability decrease (inhibition),[8],-13.1% (inactive)
same,viability decrease (inhibition),[9],2.9% (inactive)
same,inhibition,[10],-17.7% (inactive)
same,red/green cell ratio (normalised),[11],1.15 (inactive)
same,normalised cell number,[11]; [20],1.1
same,normalised cell number,[11]; [21],1.27
same,activity remaining,[12],116% (inactive)
same,remaining activity,[18],121% (inactive)
same,z-score,[14]; [25],-0.333 (inactive) and 0.534 (inactive) and -0.793 (inactive)
same,z-score,[14]; [26],-0.0574 and -0.344 and 0.356
same,remaining NAD,[15],10 nM (inactive)
same,luciferase signal,[16],36 AU (inactive)
same,z-score,[19],0.22 (inactive) and 0.48 (inactive)
O=[N+]([O-])O[C@H]1CO[C@H]2[C@@H]1OC[C@H]2O[N+](=O)[O-],survival,[17],6 (inactive)
same,parasite load remaining,[1],88.7% (inactive) and 89.6% (inactive) and 73.9% (inactive)
same,viability,[1],101% and 72.5% and 103%
same,nuclear beta-catenin stimulation,[2]; at 10 µM,1.4% (inactive)
same,nuclear beta-catenin stimulation,"[2]; stimulation, at 2 µM",0.8%
same,insulin secretion stimulation,[3],0.2% (inactive)
same,viability decrease,[4],-35.2% (inactive)
same,tube area decrease,[5],2.7% (inactive)
same,GLP1 secretion stimulation,[6],-0.1% (inactive)
same,inhibition of viability,[7],-4.45% (inactive)
same,viability decrease (inhibition),[8],10.7% (inactive)
same,viability decrease (inhibition),[9],-9.7% (inactive)
same,inhibition,[10],-5.58% (inactive)
same,red/green cell ratio (normalised),[11],1.14 (inactive)
same,normalised cell number,[11]; [20],1.17
same,normalised cell number,[11]; [21],1.33
same,activity remaining,[12],86.8% (inactive)
same,fold change,[13]; stronger effect = lower value,0.842 (inactive) and 0.816 (inactive)
same,fold change,[13]; [22],1.05 and 0.822
same,cell count,[13]; [23],8050 and 10900
same,cell count,[13]; [24],9560 and 13300
same,z-score,[14]; [25],-0.72 (inactive)
same,z-score,[14]; [26],-0.455
same,remaining NAD,[15],10 nM (inactive)
same,luciferase signal,[16],164 AU (inactive)

# — PubChem BioAssay
